Many of the other results were omitted from the sample, so hits are more common in it than they were.
IMPase Li cell – cell-permeable IMPase inhibitors with lithium potentiation. Potency, µM (highest dose often 59.4 µM), most hits filed as inhibitors. 210,000 tested, 0.35% active. CHO-M1 cells, IP1 TR-FRET (IP-One), carbachol + lithium;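 further: IP1 builds up when IMPase is blocked and the TR-FRET signal falls; nearly all actives have a fitted effect of over 50% in size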
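IP1 accumulation measured by competitive TR-FRET in lysed CHO-M1 cells after 30 min compound exposure at 37C, with a small lithium addition to potentiate weak responses. Hill-equation AC50 from ratio and donor-channel data.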
NPSR antag – antagonists of human neuropeptide S receptor cAMP signaling. CHO-NPSR cells, cAMP TR-FRET, antagonist mode. Potency, µM (titrated, usually from 38.3 µM), hits mostly inhibitors. 220,000 tested, 1% active. AID 1461; further: nearly all actives have a fitted effect of over 50% in size
Target sequence (Q6W5P4 whole entry, looked up): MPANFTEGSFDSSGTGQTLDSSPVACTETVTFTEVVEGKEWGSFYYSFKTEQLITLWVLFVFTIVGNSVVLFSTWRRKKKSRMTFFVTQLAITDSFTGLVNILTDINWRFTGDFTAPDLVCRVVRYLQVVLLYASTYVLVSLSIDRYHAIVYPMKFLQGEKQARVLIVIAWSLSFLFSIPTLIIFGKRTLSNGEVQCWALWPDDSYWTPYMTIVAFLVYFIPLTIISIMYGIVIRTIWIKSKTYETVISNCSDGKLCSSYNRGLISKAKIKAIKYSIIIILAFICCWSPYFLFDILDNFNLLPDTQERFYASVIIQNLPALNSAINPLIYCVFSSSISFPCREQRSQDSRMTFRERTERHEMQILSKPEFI
ERK EGF inh – inhibitors of EGF-stimulated ERK signaling pathway. HEK293-V1b, EGF-stimulated phospho-ERK AlphaScreen. Potency, µM (series often up to 11.5 µM), actives largely listed as inhibitors. 130,000 tested, 0.41% active; further: nearly all actives have a fitted effect of over 55% in size
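Readout: AlphaScreen signal for phosphorylated ERK in lysed HEK293 cells stably expressing V1b. Stimulus 25 nM EGF, 5 min, following 30 min compound exposure. Data scaled to DMSO basal and full EGF activation.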
Each line names hits and unclear results; the compound was inactive in the other large screens. The call rests on the fitted dose curve; in most records, active means well fitted curve in the direction sought with a large enough effect; inconclusive means small, poorly fitted or top-dose-only effect, or another doubt; inactive means no such curve, though single readings can be large; an effect the other way counts as inactive or inconclusive.

N#CC1=C(c2ccccc2)/C(=C/c2ccccc2)OC1=O	NPSR antag 2.5µM (no result: ERK EGF inh)
COc1ccc(CCNC(=O)CSc2nc(C)cc(C)n2)cc1OC	none
CC1CC(OC(=O)CN2CCCCC2)CC(C)(C)C1 (stereo not drawn)	none (no result: IMPase Li cell)
CCn1nc([N+](=O)[O-])c(C(C#N)c2nc3ccccc3n2C)c(Cl)c1=O (stereo not drawn)	none
CCOC(=O)c1nnc(-c2ccccc2)o1	none (no result: ERK EGF inh)
CCOc1cccc(/C=N/Nc2nc(N3CCCC3)nc(N3CCCC3)n2)c1O	none (no result: IMPase Li cell)
Cc1cc(=O)c2c(O)c3c(O)cc(O)c4c5c(O)cc(O)c6c(O)c7c(=O)cc(C)c8c1c2c(c34)c(c65)c78	IMPase Li cell 13µM (no result: NPSR antag, ERK EGF inh)
COc1cc2ncnc(NCc3ccc(C)cc3)c2cc1OC	none (no result: ERK EGF inh)
COc1ccccc1NS(=O)(=O)c1cc(NC(=O)C2CC2)ccc1N1CCOCC1	none
CC(=O)c1sc2nc(-c3cccs3)ccc2c1N	none (no result: ERK EGF inh)
CCOC(=O)c1sc2nc(N3CCOCC3)c3c(c2c1N)CCCC3	none (no result: ERK EGF inh)
N#Cc1c(SCC(=O)Nc2nccs2)nc2c(c1-c1ccco1)CCCC2	none (no result: ERK EGF inh)
CCC(=O)NC(=S)Nc1ccc(-c2nc3ccccc3s2)cc1	IMPase Li cell 11µM (no result: ERK EGF inh)
NC(C(=O)O)c1ccc(P(=O)(O)O)cc1 (stereo not drawn)	none (no result: NPSR antag, ERK EGF inh)
CCCn1nc([N+](=O)[O-])c(C(C#N)c2nc3ccccc3s2)c(Cl)c1=O (stereo not drawn)	NPSR antag 10µM (no result: ERK EGF inh)
C=CCOc1ccc(/C(O)=C2\C(=O)C(=O)N(CCOC)C2c2cccnc2)cc1 (stereo not drawn)	IMPase Li cell 10µM (no result: ERK EGF inh)
COc1ccc(-c2csc(NC(=O)c3ccoc3C)n2)cc1	NPSR antag inconclusive, ERK EGF inh 16µM
O=C(Nc1ccc(Cl)c(Cl)c1)Nc1cc(C(=O)NC2CC2)ccc1Cl	ERK EGF inh 28µM
c1ccc(Cc2nn3c(C4COc5ccccc5O4)nnc3s2)cc1 (stereo not drawn)	none (no result: ERK EGF inh)
CC1Cc2cc(/C(O)=C3/C(=O)C(=O)N(CCCn4ccnc4)C3c3cccnc3)ccc2O1 (stereo not drawn)	IMPase Li cell 11µM (no result: ERK EGF inh)
CCCOc1ccc(/C(O)=C2/C(=O)C(=O)N(CCOC)C2c2cccnc2)cc1 (stereo not drawn)	IMPase Li cell 11µM, NPSR antag inconclusive (no result: ERK EGF inh)
COC(=O)C1=C(C(=O)OC)[C@@H]2N(Cc3ccccc3)c3ccccc3[C@@]23C[C@@H](C(=O)OC)N(S(=O)(=O)c2ccc4c(c2)OCCN4C)C3=N1	none (no result: NPSR antag, ERK EGF inh)
CCC(=O)Nc1ccc(C(=O)Cn2ncc(Cl)c(Cl)c2=O)cc1	NPSR antag inconclusive (no result: IMPase Li cell)
O=C(c1ccco1)N1CCC2(CC1)CN(c1cccc(-c3ccccc3)c1)C2	ERK EGF inh inconclusive (no result: NPSR antag)
CCc1ccc(C(=O)COC(=O)c2ccc(-c3nnc(-c4ccccc4)o3)cc2)cc1	IMPase Li cell 3.5µM (no result: ERK EGF inh)
O=C(NCC1CC1)[C@H]1C[C@@H]1[C@H](NP(=O)(c1ccccc1)c1ccccc1)c1ccccc1	none (no result: NPSR antag)
Nc1c(C(=O)NCc2ccco2)sc2nc(N3CCOCC3)c3c(c12)CCCC3	IMPase Li cell 10µM (no result: ERK EGF inh)
COCCn1cnc2c(c1=O)c1nc3ccccc3nc1n2/N=C/c1ccco1	none (no result: IMPase Li cell)
CN(C)c1cc(-c2cccc(NS(C)(=O)=O)c2)ncn1	none (no result: NPSR antag, ERK EGF inh)
Cc1ccc(CNCCNCCO)s1	none
O=C(c1ccncc1)N1CCC2(CCCN(c3ccncc3)C2)CC1	none (no result: NPSR antag)
CC1(C)CC(=O)C2=C(C1)OC1=C(C(=O)CC(C)(C)C1)C2c1ccc(O)cc1O	NPSR antag 13µM (no result: ERK EGF inh)
COc1ccc(Oc2ncc3nc(-c4cccc(C#N)c4)c(=O)n(CCC#N)c3n2)cc1	none (no result: NPSR antag, ERK EGF inh)
CC(C)OC(=O)c1c2nc3ccccc3nc2n2c1[nH]c(=O)c1ccccc12	NPSR antag 10µM (no result: ERK EGF inh)
Cc1onc(-c2ccccc2Cl)c1C(=O)NC(=S)NCC(=O)c1ccccc1	IMPase Li cell 10µM, NPSR antag inconclusive
C=CCSC(=C(C#N)C#N)c1cc2c([nH]1)CCCC2	NPSR antag 13µM (no result: ERK EGF inh)
CCNC(=O)[C@H]1O[C@@H](n2cnc3c(N)nc(NCCc4ccc(CCC(=O)O)cc4)nc32)[C@H](O)[C@H]1O	NPSR antag inconclusive
CC(C)CC1NC(=O)C(CCCN)NC(=O)C(C(C)C)NC(=O)C2CCCN2C(=O)C(Cc2ccccc2)NC(=O)C(CC(C)C)NC(=O)C(CCCN)NC(=O)C(C(C)C)NC(=O)C2CCCN2C(=O)C(Cc2ccccc2)NC1=O (stereo not drawn)	ERK EGF inh 3.5µM (no result: NPSR antag)
CCOC(=O)N=Nc1c2ccccc2c2nc3no[nH]c3nc12	NPSR antag 6.3µM, ERK EGF inh inconclusive
CC(C)OC(=O)c1c(N)n(CCCN2CCOCC2)c2nc3ccccc3nc12	none (no result: ERK EGF inh)
Cc1nn(C)c2nc(NNC(=O)Nc3cc(Cl)nc(Cl)c3)cc(C(C)C)c12	none (no result: NPSR antag, ERK EGF inh)
Cc1nc(N2CCN(c3ccccc3)CC2)nc2c1C(=O)CCC2	none (no result: ERK EGF inh)
O=C1N[C@@H](Cc2ccccc2)C(=O)N2CCCC12 (stereo partly drawn)	none (no result: NPSR antag, ERK EGF inh)
Fc1ccc(C(c2ccc(F)cc2)N2CCN(C/C=C/c3ccccc3)CC2)cc1	NPSR antag inconclusive
CC(=O)N1CCN(c2nc(-c3ccco3)c3c(c2C#N)CC(C)(C)SC3)CC1	none (no result: ERK EGF inh)
Cc1ccccc1-c1cncnc1NCc1cccs1	none (no result: NPSR antag, ERK EGF inh)
O=C1O[C@@H]([C@@H](O)CO)[C@@H](O)[C@H]1O	none (no result: NPSR antag)

High-throughput results as filed in PubChem.
